Experimental data published in article PMC10812921, “Transcriptional Coactivator BOB1 (OBF1, OCA-B) Modulates the Specificity of DNA Recognition by the POU-Domain Factors OCT1 and OCT2 in a Monomeric Configuration”.

Key:
[1] = molecular target: POU1 (OCT1 POU domain) (human, UniProt P14859 260-458); assay: EMSA-SELEX-seq; no BOB1; 20 mM Tris-HCl pH 7.6, 140 mM NaCl, 10% glycerol, 0.5 mM EDTA, 0.05% Triton X-100, 0.1 mg/mL BSA, 0.1 mg/mL poly(dI-dC), 5 mM DTT, room temperature, 20 min; high values mean tight binding; settings: protein: recombinant; dsDNA, one strand shown
Method in brief: (§1)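 Binding preference means the percentage of sequenced 8-mers matching a motif pattern. Tagged POU-domain proteins (30 ng), expressed in E. coli BL21, purified under denaturing conditions and renatured, were mixed with 300 ng of a PCR-amplified double-stranded random 35-nt library, with or without 28 ng coactivator protein, for 20 min at RT in 20 μL Tris–HCl pH 7.6 binding buffer. Selection was repeated over four rounds of excising complex bands from native 6% PAGE, eluting and PCR amplification, followed by Illumina sequencing.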

[2] = molecular target: T1, POU2 (OCT2 POU domain) (human, UniProt P09086 175-386); assay: as above; settings: protein: recombinant; dsDNA, one strand shown
T1 sequence: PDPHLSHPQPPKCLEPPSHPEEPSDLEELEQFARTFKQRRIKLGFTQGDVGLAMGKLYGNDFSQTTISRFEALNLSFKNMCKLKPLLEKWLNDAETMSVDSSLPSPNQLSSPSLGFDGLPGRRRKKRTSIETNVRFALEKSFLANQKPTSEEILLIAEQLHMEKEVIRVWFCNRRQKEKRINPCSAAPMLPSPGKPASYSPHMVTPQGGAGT
Method in brief: as §1

[3] = molecular target: POU1 (OCT1 POU domain);BOB1 (OBF1, OCA-B) (human;human, UniProt P14859;Q16633 260-458;1-256, |); assay: EMSA-SELEX-seq; with BOB1 (ternary complex band); 20 mM Tris-HCl pH 7.6, 140 mM NaCl, 10% glycerol, 0.5 mM EDTA, 0.05% Triton X-100, 0.1 mg/mL BSA, 0.1 mg/mL poly(dI-dC), 5 mM DTT, room temperature, 20 min; high values mean tight binding; settings: protein: recombinant;recombinant; copies: 1;1; dsDNA, one strand shown
Method in brief: as §1

[4] = molecular target: T2, POU2 (OCT2 POU domain);BOB1 (OBF1, OCA-B) (human;human, UniProt P09086;Q16633 175-386;1-256, |); assay: as above; settings: protein: recombinant;recombinant; copies: 1;1; dsDNA, one strand shown
T2 sequence 1: T1 sequence
T2 sequence 2: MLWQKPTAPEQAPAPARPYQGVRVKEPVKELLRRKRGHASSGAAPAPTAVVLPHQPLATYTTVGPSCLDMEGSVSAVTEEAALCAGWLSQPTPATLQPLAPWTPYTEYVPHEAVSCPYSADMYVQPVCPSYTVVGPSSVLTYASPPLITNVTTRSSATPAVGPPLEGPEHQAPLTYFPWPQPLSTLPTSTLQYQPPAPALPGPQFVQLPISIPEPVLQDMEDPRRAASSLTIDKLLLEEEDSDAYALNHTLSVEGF
Method in brief: as §1

POU1 (OCT1 POU domain), sequence (P14859 260-458): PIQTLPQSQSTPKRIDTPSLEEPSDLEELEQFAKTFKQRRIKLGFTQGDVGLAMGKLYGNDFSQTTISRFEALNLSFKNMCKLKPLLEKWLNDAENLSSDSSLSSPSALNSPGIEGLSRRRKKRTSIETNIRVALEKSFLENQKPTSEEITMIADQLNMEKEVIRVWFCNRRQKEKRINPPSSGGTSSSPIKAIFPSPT

| Sequence | binding signal [1] | binding signal [2] | binding signal [3] | binding signal [4] |
| --- | --- | --- | --- | --- |
| AAGGTAAC | 0.0313 % of ANNNNAAN 8-mers | 0.0293 % of ANNNNAAN 8-mers | 0.0234 % of ANNNNAAN 8-mers | 0.0322 % of ANNNNAAN 8-mers |
| AACGAAAC | 0.0225 % of ANNNNAAN 8-mers | 0.027 % of ANNNNAAN 8-mers | 0.0238 % of ANNNNAAN 8-mers | 0.0157 % of ANNNNAAN 8-mers |
| ACACTAAA | 0.0256 % of ANNNNAAN 8-mers | 0.0293 % of ANNNNAAN 8-mers | 0.0273 % of ANNNNAAN 8-mers | 0.0173 % of ANNNNAAN 8-mers |
| ACACAAAG | 0.0309 % of ANNNNAAN 8-mers | 0.0196 % of ANNNNAAN 8-mers | 0.0418 % of ANNNNAAN 8-mers | 0.0305 % of ANNNNAAN 8-mers |
| AGGAGAAA | 0.0572 % of ANNNNAAN 8-mers | 0.0541 % of ANNNNAAN 8-mers | 0.0539 % of ANNNNAAN 8-mers | 0.0471 % of ANNNNAAN 8-mers |
| AGACGAAA | 0.0309 % of ANNNNAAN 8-mers | 0.0472 % of ANNNNAAN 8-mers | 0.0343 % of ANNNNAAN 8-mers | 0.0264 % of ANNNNAAN 8-mers |
| ATTCTAAA | 0.0946 % of ANNNNAAN 8-mers | 0.123 % of ANNNNAAN 8-mers | 0.0542 % of ANNNNAAN 8-mers | 0.0726 % of ANNNNAAN 8-mers |
| AAGTCAAG | 0.0332 % of ANNNNAAN 8-mers | 0.0403 % of ANNNNAAN 8-mers | 0.0367 % of ANNNNAAN 8-mers | 0.033 % of ANNNNAAN 8-mers |
| AGGGCAAT | 0.0442 % of ANNNNAAN 8-mers | 0.0558 % of ANNNNAAN 8-mers | 0.0457 % of ANNNNAAN 8-mers | 0.0611 % of ANNNNAAN 8-mers |
| ACTGCAAT | 0.0301 % of ANNNNAAN 8-mers | 0.0213 % of ANNNNAAN 8-mers | 0.0367 % of ANNNNAAN 8-mers | 0.0248 % of ANNNNAAN 8-mers |
| AGGCAAAA | 0.236 % of ANNNNAAN 8-mers | 0.136 % of ANNNNAAN 8-mers | 0.454 % of ANNNNAAN 8-mers | 0.204 % of ANNNNAAN 8-mers |
| AAGGAAAA | 0.113 % of ANNNNAAN 8-mers | 0.0955 % of ANNNNAAN 8-mers | 0.17 % of ANNNNAAN 8-mers | 0.0999 % of ANNNNAAN 8-mers |
| AAAGGAAA | 0.103 % of ANNNNAAN 8-mers | 0.0903 % of ANNNNAAN 8-mers | 0.144 % of ANNNNAAN 8-mers | 0.0933 % of ANNNNAAN 8-mers |
| ATTGTAAG | 0.0507 % of ANNNNAAN 8-mers | 0.0685 % of ANNNNAAN 8-mers | 0.0593 % of ANNNNAAN 8-mers | 0.0594 % of ANNNNAAN 8-mers |
